In the supplement of paper PMC7366291:
Structures can show the parent of a compound that is named as a salt.

System: Danio rerio Tg(wt1b:EGFP) embryo, pronephros
Assay: fraction of imaged embryos annotated as normal kidney; higher = less nephrotoxic; extreme values may be limits of the assay
Settings: 25 µM; exposure: 24-48 hpf
How it was run: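 Embryos of the Tg(wt1b:EGFP) zebrafish line were dechorionated and held in 12-well plates with 25 μM compound in 0.5% DMSO and 5 mM HEPES-buffered E3 containing 0.003% PTU, from 24 to 48 hpf at 28.5°C. Larvae were then anaesthetised with tricaine, set dorsal side up in agarose-filled 96-well plates, and their pronephroi imaged by widefield fluorescence at 470 nm over 10 z-slices. Each value is the fraction of embryos per treatment placed in the normal-kidney category after manual annotation of maximum projections.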

Row | SMILES | fraction of imaged embryos annotated as normal kidney
1 | COC(=O)C1=C(C#N)NC(C)=C(C(=O)OC(C)C)C1c1cccc([N+](=O)[O-])c1 (stereo unspecified) [Nilvadipine] | 0.167
2 | NCc1ccc(S(N)(=O)=O)cc1 [Mafenide hydrochloride] | 0.833
3 | Clc1ccccc1C(c1ccccc1)(c1ccccc1)n1ccnc1 [Clotrimazole] | 0.583
4 | CCN1CCN(c2cc3c(cc2F)c(=O)c(C(=O)O)cn3C2CC2)CC1 [Enrofloxacin] | 0.917
5 | Nc1c(Br)cc(Br)cc1CN[C@H]1CC[C@H](O)CC1 [Ambroxol hydrochloride] | 1
6 | CNCC(O)c1ccc(OC(=O)C(C)(C)C)c(OC(=O)C(C)(C)C)c1 (stereo unspecified) [Dipivefrin hydrochloride] | 0.833
7 | CCCc1nn(C)c2c(=O)[nH]c(-c3cc(S(=O)(=O)N4CCN(C)CC4)ccc3OCC)nc12 [Sildenafil] | 1
8 | NS(=O)(=O)c1cc2c(cc1Cl)N=C(CSCc1ccccc1)NS2(=O)=O [Benzthiazide] | 0.917
9 | CC(C)(C(=O)O)c1ccc(C(O)CCCN2CCC(C(O)(c3ccccc3)c3ccccc3)CC2)cc1 (stereo unspecified) [Fexofenadine hydrochloride] | 0.833
10 | CC(C)NCC(O)c1ccc(NS(C)(=O)=O)cc1 (stereo unspecified) [Sotalol hydrochloride] | 0.8
11 | Cc1ccsc1/C=C/C1=NCCCN1C [Morantel tartrate] | 0.5
12 | C[C@H](Cc1cc2c(c(C(N)=O)c1)N(CCCO)CC2)NCCOc1ccccc1OCC(F)(F)F [Silodosin] | 0.917
13 | OCCN1CCN(CCCN2c3ccccc3C=Cc3ccccc32)CC1 [Opipramol dihydrochloride] | 0.75
14 | CCCCNc1ccc(C(=O)OCCOCCOCCOCCOCCOCCOCCOCCOCCOC)cc1 [Benzonatate] | 0.7
15 | O=C(COc1ccc(Cl)cc1)N1CCN(Cc2ccc3c(c2)OCO3)CC1 [Fipexide hydrochloride] | 0.75
16 | C[C@H]1C[C@H]2[C@@H]3CCC4=CC(=O)C=C[C@]4(C)[C@@]3(F)[C@@H](O)C[C@]2(C)[C@@]1(O)C(=O)CO [Betamethasone] | 0.583
17 | Cc1ccc(NC(=O)c2ccc(CN3CCN(C)CC3)cc2)cc1Nc1nccc(-c2cccnc2)n1 [Imatinib] | 1
18 | c1ccc2c(CC3=NCCN3)cccc2c1 [Naphazoline hydrochloride] | 1

Row | SMILES | fraction of imaged embryos annotated as normal kidney
19 | CN(N=O)C(=O)N[C@@H](C=O)[C@@H](O)[C@H](O)[C@H](O)CO [Streptozotocin] | 1
20 | Nc1nc(F)nc2c1ncn2[C@@H]1O[C@H](CO)[C@@H](O)[C@@H]1O [Fludarabine] | 1
21 | C[C@](N)(Cc1ccc(O)c(O)c1)C(=O)O [Methyldopa (L,-)] | 0.909
22 | NC(Cc1cc(I)c(Oc2cc(I)c(O)c(I)c2)c(I)c1)C(=O)O (stereo unspecified) [Thyroxine (L)] | 0.75
23 | CCCC(CCC)C(=O)O [Valproic acid] | 0.0833
24 | Cn1c(=O)c2c(ncn2CC(=O)O)n(C)c1=O [Acefylline] | 0.917
25 | CO[C@@]1(NC(=O)CSCC#N)C(=O)N2C(C(=O)O)=C(CSc3nnnn3C)CS[C@@H]21 [Cefmetazole sodium salt] | 0.917
26 | O=C(O)COC(=O)Cc1ccccc1Nc1c(Cl)cccc1Cl [Aceclofenac] | 0.25
27 | CCC1=C(C)CN(C(=O)NCCc2ccc(S(=O)(=O)NC(=O)N[C@H]3CC[C@H](C)CC3)cc2)C1=O [Glimepiride] | 0.917
28 | Nc1nnc(-c2cccc(Cl)c2Cl)c(N)n1 [Lamotrigine] | 0.9
29 | CCN(CC)C(=O)/C(C#N)=C/c1cc(O)c(O)c([N+](=O)[O-])c1 [Entacapone] | 0.583
30 | CCCC1O[C@@H]2C[C@H]3[C@@H]4CCC5=CC(=O)C=C[C@]5(C)[C@H]4[C@@H](O)C[C@]3(C)[C@]2(C(=O)CO)O1 (stereo partly specified) [Budesonide] | 0.833
31 | CC(C)C(=O)Nc1ccc([N+](=O)[O-])c(C(F)(F)F)c1 [Flutamide] | 0.667
32 | NS(=O)(=O)c1cc2c(cc1C(F)(F)F)NC(Cc1ccccc1)NS2(=O)=O (stereo unspecified) [Bendroflumethiazide] | 0.875
33 | CCN(CC)C(=O)C1(c2ccccc2)CC1CN (stereo unspecified) [Milnacipran hydrochloride] | 1
34 | COc1ccc2cc([C@H](C)C(=O)O)ccc2c1 [Naproxen] | 0.167
35 | CC(Oc1c(Cl)cccc1Cl)C1=NCCN1 (stereo unspecified) [Lofexidine] | 0.833
36 | CC(C)NC(=N)NC(=N)Nc1ccc(Cl)cc1 [Proguanil hydrochloride] | 0.917
